Assay outcomes (PubChem)
L3MBTL1 block: L3MBTL1 (human) inhibition. AID 485360. Potency, µM (top dose mostly 57.1 µM), for inactives: at the top dose activity, negative = inhibition, usual class: inhibitors. AlphaScreen L3MBTL1–H3K9me1 peptide binding. actives 0.66% (n = 230,000); note: potency is the fitted concentration of half-maximal effect; % is set by controls: 0 for no effect and ±100 for the full control effect; nearly all actives have a fitted effect of over 60% in size
Target sequence (Q9Y468 whole entry, looked up): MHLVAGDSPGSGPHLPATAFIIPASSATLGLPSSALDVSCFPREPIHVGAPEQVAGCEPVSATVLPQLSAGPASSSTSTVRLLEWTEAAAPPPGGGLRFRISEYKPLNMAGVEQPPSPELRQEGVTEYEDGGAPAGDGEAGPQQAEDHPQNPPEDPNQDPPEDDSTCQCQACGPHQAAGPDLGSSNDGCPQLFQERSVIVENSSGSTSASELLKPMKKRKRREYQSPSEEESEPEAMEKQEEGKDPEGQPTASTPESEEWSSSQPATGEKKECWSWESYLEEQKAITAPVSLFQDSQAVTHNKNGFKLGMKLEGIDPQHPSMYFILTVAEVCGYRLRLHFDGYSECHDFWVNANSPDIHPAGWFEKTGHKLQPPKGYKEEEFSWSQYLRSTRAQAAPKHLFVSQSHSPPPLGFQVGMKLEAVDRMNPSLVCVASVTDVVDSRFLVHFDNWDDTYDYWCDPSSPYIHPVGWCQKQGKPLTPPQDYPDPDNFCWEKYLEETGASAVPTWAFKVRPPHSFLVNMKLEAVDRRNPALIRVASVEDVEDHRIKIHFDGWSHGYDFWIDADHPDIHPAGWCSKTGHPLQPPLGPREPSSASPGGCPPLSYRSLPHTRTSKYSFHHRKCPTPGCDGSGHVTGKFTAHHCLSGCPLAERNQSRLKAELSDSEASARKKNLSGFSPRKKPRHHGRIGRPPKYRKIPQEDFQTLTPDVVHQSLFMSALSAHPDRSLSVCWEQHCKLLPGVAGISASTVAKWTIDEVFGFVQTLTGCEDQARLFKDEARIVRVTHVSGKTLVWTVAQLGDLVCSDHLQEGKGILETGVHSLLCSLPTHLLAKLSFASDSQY
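AlphaScreen assay: L3MBTL1 (50 nM final) was preincubated 30 min at room temperature with biotinylated H3(1-15)K9me1 peptide (75 nM final), then 30 min with library compounds; streptavidin donor and nickel chelate acceptor beads (10 ug/mL final) added, 30 min dark.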
BAZ2B inh: blocks human BAZ2B; Q9UIF8; AlphaScreen BAZ2B-H3K14Ac peptide displacement; Potency, µM (doses to about 114 µM), without a hit: top-dose activity change, negative = inhibition, actives largely listed as inhibitors; actives 4.4% (n = 360,000); AID 504333; note: potency is the fitted concentration of half-maximal effect; % is set by controls: 0 for no effect and ±100 for the full control effect; nearly all actives have a fitted effect of over 60% in size
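In this displacement format the biotinylated H3(5-23) peptide acetylated at Lys14 serves as ligand at 50 nM, with BAZ2B at 50 nM in PBS pH 7.4 containing 0.01% Tween-20. Donor and acceptor beads are 10 ug/mL final.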
JMJD2A Tudor: inhibitors of human JMJD2A Tudor domain | AlphaScreen JMJD2A-Tudor / H3K4me3 peptide binding | actives 4.4% (n = 390,000) | Potency, µM (doses to about 114 µM), for the others: top-dose activity change, negative = inhibition, hits mostly inhibitors; note: potency is the fitted concentration of half-maximal effect; % is set by controls: 0 for no effect and ±100 for the full control effect; nearly all actives have a fitted effect of over 50% in size
KDM4E inh: inhibitors of human JMJD2E histone demethylase. JMJD2E catalytic domain, FDH-coupled NADH fluorescence (FDH is formaldehyde dehydrogenase). AID 2147. actives 1.6% (n = 230,000). Potency, µM (doses to about 57.1 µM), inactives show at the top dose activity change, negative = inhibition, hits mostly inhibitors. B2RXH2; active = well fitted inhibition curve with a large enough effect, not every such curve was filed as active; inconclusive = small, poorly fitted or top-dose-only effect, or another doubt; inactive = no such curve, though single readings can be large or run the other way;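 note: potency is the fitted concentration of half-maximal effect; 0% = wells with enzyme and -100% = buffer wells without enzyme; nearly all actives have a fitted effect of over 50% in size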
HP1b binding inh: HP1-beta chromodomain-methylated histone interaction inhibition; P83916; AlphaScreen HP1-beta / biotin-H3K9me3 peptide binding; actives 0.56% (n = 390,000); Potency, µM (titrated, usually from 114 µM), without a hit: at the highest dose activity change, negative = inhibition, hits mostly inhibitors; note: potency is the fitted concentration of half-maximal effect; nearly all actives have a fitted effect of over 70% in size
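HP1-beta protein (50 nM final) preincubated 30 min at room temperature with biotinylated H3(1-18)K9me3 peptide (50 nM) in PBS pH 7.4, 0.01% Tween-20, then compound added for 30 min. AlphaScreen streptavidin donor/nickel chelate acceptor beads (10 ug/mL final), 30 min dark, luminescence read.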
PI5P4K alpha inh: inhibitors of human PI5P4K alpha; P48426; PI5P4Kalpha enzyme, ADP-Glo luminescence, 60 min; hits give low values; max response, %; actives 1.2% (n = 330,000); AID 652105; active = max response of -50% or lower; inconclusive = between -30% and -50%; inactive = -30% or higher; note: value at the top dose of about 77 µM; % is set by controls: 0 for no effect and ±100 for the full control effect
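Compounds were pin-transferred onto PI5P4Kalpha and substrate in HEPES pH 7.4 buffer with EGTA, CHAPS and 5% DMSO. ATP (5 microM final) started the reaction, which ran 60 minutes at room temperature before ADP-Glo detection.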
Active calls of the source: *; u = inconclusive; x = no result given; [ ] = remark or other dose. This is a sample that favours compounds with a hit; in the whole collection about 5.7% have one here. Unless noted, calls come from the whole dose curve; as a rule, active = well fitted inhibition curve with a large enough effect; inconclusive = small, poorly fitted or top-dose-only effect; inactive = no such curve, though single readings can be large or run the other way.

SMILES | L3MBTL1 block | BAZ2B inh | JMJD2A Tudor | KDM4E inh | HP1b binding inh | PI5P4K alpha inh
CN1CCN(/N=C/c2nc(-c3ccccc3)n3ccccc23)CC1 | -17.3% | u | u | 5.7% | -5.4% | -4.6
CN(Cc1ccc2c(c1)OCCO2)C(=O)CSc1ncnc2sccc12 | 5.8% | x | -7.6% | x | 21.5% | -8.2
CC1=NN(c2ccc(F)cc2)C(=O)C1C(c1cccc(O)c1)c1c(C)[nH]n(-c2ccc(F)cc2)c1=O (configuration not stated) | -22.2% | -32.0%[57.1 µM] | 22.6%[11.4 µM] | -15.2% | -38.4% | -10.4
O=C(CSc1nnc(-c2ccncc2)n1-c1ccccc1Cl)Nc1ccc(C(=O)O)cc1 | x | x | -5.6% | 3.1% | 41.1% | -65.0*
c1ccc(C2c3[nH]c4ccccc4c3CCN2Cc2cccn2-c2ccccn2)nc1 (configuration not stated) | -22.8% | 20µM* | u | u | -9.2% | -3.2
Cc1c(C=Nc2ccc(S(=O)(=O)N(C)C)cc2)c(O)[nH]c(=O)c1C#N | x | x | -7.6% | x | 16.0% | -90.2*
C/C(=N\NC(=O)Cc1c[nH]c2ccccc12)c1ccc2ccccc2c1 | -24.9% | u | u | -23.9% | -29.3% | -52.8*
CCOc1ccc(N=Nc2cc(C(C)C)ccc2O)cc1 | 28.2µM* | 5.62µM* | 17.8µM* | -0.6% | 14.1µM* | 37.5
O=C(NC(=S)Nc1cnc2ccccc2c1)c1ccccc1 | -9.7% | -37.9% | -12.7% | u | 38.3% | -5.9
CC(=O)NC(c1ccccc1)c1cc([N+](=O)[O-])c2cccnc2c1O (configuration not stated) | 7.08µM* | 3.55µM* | 10µM* | 15.8µM* | -3.0% | -28.8
S=C(Nc1ccc(Nc2ccccc2)cc1)NC1CCCCCC1 | -19.7% | 12.6µM* | 20µM* | -5.0% | u | -2.1
Cc1cccc(OCC(=O)N(Cc2ccc(N(C)C)cc2)Cc2ccco2)c1C | x | 10µM* | 22.4µM* | x | u | x
C=CCNC(=O)NC(=O)COC(=O)/C=C/c1cccc([N+](=O)[O-])c1 | 19.3% | -3.2% | -11.3% | -5.4% | 9.9% | -82.6*
CCOc1ccccc1C1NC(=O)NC(C)=C1C(=O)OCc1ccccc1 (configuration not stated) | -0.9% | 2.7% | -12.6% | x | 41.0% | -1.0
Cn1c(COc2nnc(-c3ccc(Cl)cc3)c3ccccc23)nc2ccccc21 | 2.3% | -36.7% | -6.0% | -1.6% | 25.9% | x
COCCCNC(=O)CSc1ccsc1[N+](=O)[O-] | -7.3% | -24.7% | -12.4% | -10.4% | 32.5% | -20.3
CCc1noc(-c2ccc(N3CCCCC3C)c([N+](=O)[O-])c2)n1 (configuration not stated) | x | -1.5% | -18.5% | x | 61.0% | x
O=C1OCCC1Sc1nnc2c(n1)[nH]c1ccccc12 (configuration not stated) | x | x | -10.2% | x | 19.6% | x
COc1ccc(-c2cc(C(F)(F)F)n3nc(C(=O)Nc4ccccc4SC)cc3n2)cc1OC | x | 16.2% | 0.7% | x | 67.6% | x
COC(=O)c1ccc(COc2ccc(/C=C(\C#N)c3nc4ccccc4[nH]3)cc2OC)o1 | 3.5% | -36.7%[57.1 µM] | -27.8% | 22.4µM* | 41.9% | -3.7
O=C(Nc1ccc(N2CCOCC2)cc1)c1cc2c(s1)CCCCC2 | -22.4% | u | 79.4µM* | -22.2% | u | 0.7
CCOc1cc(CNc2ccc(Br)cc2)cc(Br)c1OCC(=O)NC(C)(C)C | x | -9.6% | -9.4% | -7.2% | 11.3% | x
COc1ccc(-c2nc(-c3ccccc3)nc(N3CCN(C)CC3)c2C#N)cc1 | -3.3% | u | u | 0.2% | -10.3% | -1.8
COC(=O)CCCC[C@@H]1SC[C@@H]2NC(=O)N[C@@H]21 | x | x | x | -27.8% | x | x
Clc1cccc(N2CCN(c3nc4ccccc4n4nnnc34)CC2)c1 | x | 22.4% | 33.6% | x | 89.6% | x
SMILES | L3MBTL1 block | BAZ2B inh | JMJD2A Tudor | KDM4E inh | HP1b binding inh | PI5P4K alpha inh
NC(=O)c1sc2nc3c(c(-c4ccco4)c2c1N)CCC3 | u | u | 79.4µM* | -5.1% | -0.3% | x
O=C(Cc1ccc(Cl)c(Cl)c1)Nc1ccc(S(=O)(=O)Nc2ncccn2)cc1 | x | -12.1% | 20µM* | x | 32.6% | -0.4
CN(C)CCN(Cc1cc2cc3c(cc2nc1Cl)OCO3)C(=O)c1ccco1 | x | -8.2% | -14.4% | x | 27.8% | 0.5
O=C(c1ccc2c(c1)CCN2S(=O)(=O)c1ccc(Cl)cc1)N1CCN(c2ccccc2)CC1 | x | u | -28.3% | x | 10.3% | x
COc1ccc2c(c1)cc(C(=O)N/N=C/c1c(O)c(C(=O)O)cc3ccccc13)n2C | x | -9.8% | u | x | 22.6% | -65.8*
O=c1c2cc3c(cc2nc2sc(Nc4cccc([N+](=O)[O-])c4)nn12)OCO3 | x | u | -17.5% | x | 43.1% | x
O=C(NCc1nc2ccccc2n1Cc1ccccc1Cl)c1ccccc1 | x | -3.3% | -12.1% | x | 17.8% | x
Cc1ccc(C(=O)NN2C(=O)/C(=C/c3cccn3C)SC2=S)cc1 | u | 22.4µM* | u | -2.0% | u | -6.0
Cc1c(C)n(C)c2ccc(C(=O)NCCc3ccc(Cl)cc3)cc12 | x | -25.9% | -35.1% | x | 12.5% | x
CC(C)=CCc1c(O)cc(O)c2c(=O)c3c(CC=C(C)C)c(O)ccc3oc12 | x | x | 56.2µM* | x | -22.9% | u
CCOC(=O)C1=NOC2C3CC(C12)C1C(=O)N(CCc2ccc(OC)c(OC)c2)C(=O)C31 (configuration not stated) | x | u | 35.5µM* | -5.8% | u | -9.5
Cc1c(NC(=O)c2ccc(C(C)(C)C)cc2)cccc1[N+](=O)[O-] | 6.7% | 1.7% | -11.6% | 2.7% | 13.8% | 15.6
Nc1c(N2CCCC2)cc(Cl)c2nonc12 | 28.2µM* | -23.0% | u | u | -45.0% | x
COC(=O)CCCCC1SCC2NC(=O)NC21O (configuration not stated) | x | 2.24µM* | 0.891µM* | 2.3% | -95.0% | -7.3
O=C1N=C(N2CCC(Cc3ccccc3)CC2)S/C1=C/c1cn[nH]c1-c1ccccc1 | -3.6% | -5.0% | -17.2% | -2.7% | 8.9% | x
O=[N+]([O-])c1ccc(Cl)c(CN2CCCCCC2)c1 | -9.8% | 56.2µM* | 1.26µM* | x | u | 2.2
C=CCNCCOCCOc1ccc(Cl)cc1C(C)(C)C | 7.1% | 50.1µM* | 2µM* | -10.7% | -44.9% | 9.3
COc1nc(NCCN2CCOCC2)nc(Nc2ccccc2)n1 | x | 3.8% | -10.3%[11.4 µM] | 5.9% | 61.2% | 1.4
COc1ccc(N2C(=NC(=O)C3CCCCC3)SC3CS(=O)(=O)CC32)c(OC)c1 (configuration not stated) | x | -28.4% | 28.2µM* | x | 5.9% | 0.2
